Records with an inconclusive call do not appear. A number with no mark means an inactive call. The source made the active and inactive calls. Calls come from the whole dose curve; as a rule, active = well fitted curve in the direction sought with a large enough effect; inconclusive = small, poorly fitted or top-dose-only effect, or another doubt; inactive = no such curve, though single readings can be large; an effect the other way counts as inactive or inconclusive.

The nature of assay [1]: qHTS of pediatric cancer cell lines to identify multiple opportunities for drug repurposing: Primary screen for OHS-50 cells (AID 1347103). Note: nearly all actives have a fitted effect of over 40% in size. Note: potency is the fitted concentration of half-maximal effect. In short, it runs like this:
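Cells (500-1,000/well) rested 5 h, then received compounds for 48 h; metabolically active cells were measured by CellTiter-Glo luminescence. Final concentrations spanned up to 46 µM (MIPE, 11-point) or 0.59 nM-46 µM (NPC, 8-point) in primary screens, 11-point in follow-ups.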
A general note: In qHTS, concentration-response curves come from the screen itself.

A short description of assay [2]: qHTS of pediatric cancer cell lines to identify multiple opportunities for drug repurposing: Primary screen for RD cells (AID 1347104). Note: nearly all actives have a fitted effect of over 55% in size. Note: potency is the fitted concentration of half-maximal effect. The gist of the method: (§1)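 Cells plated at 500-1,000/well in growth medium, compounds added after 5 h. MIPE tested at 11 points (from 0.78 nM), NPC at 8 points (from 0.59 nM). CellTiter-Glo luminescence after 48 h; concentration-response curves from primary screen.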

Assay [3] can be described thus: qHTS of pediatric cancer cell lines to identify multiple opportunities for drug repurposing: Primary screen for MG 63 (6-TG R) cells (AID 1347105). Note: nearly all actives have a fitted effect of over 50% in size. Note: potency is the fitted concentration of half-maximal effect. In short, it runs like this:
as §1

Assay [4] in a line: qHTS of pediatric cancer cell lines to identify multiple opportunities for drug repurposing: Primary screen for control Hh wild type fibroblast cells (AID 1347106).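 Note: series mostly up to about 46 µM; a drop in luminescence marks cytotoxicity and a rise apparent proliferation; nearly all actives have a fitted effect of over 55% in size.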 In short, it runs like this: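 Cells (500-1,000/well) in growth media were settled 5 h at 37 degrees C, then given compounds for 48 h. Viability was read as CellTiter-Glo luminescence. Primary runs used MIPE at 11 points (0.78 nM-46 µM) and NPC at 8 points (0.59 nM-46 µM); follow-ups used 11 points.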

Assay [5] can be described thus: qHTS of pediatric cancer cell lines to identify multiple opportunities for drug repurposing: Primary screen for Rh30 cells (AID 1347107). Note: series mostly up to about 46 µM; nearly all actives have a fitted effect of over 75% in size. The gist of the method: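 Viability after 48 h compound treatment at 37C, 500-1,000 cells/well, read as ATP luminescence with CellTiter-Glo. Primary screens used 11-point (MIPE, 0.78 nM-46 µM) or 8-point (NPC, 0.59 nM-46 µM) final concentrations; follow-up screens used 11-point dilutions.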

Assay [6] can be described thus: qHTS of pediatric cancer cell lines to identify multiple opportunities for drug repurposing: Primary screen for Rh41 cells (AID 1347108).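 Note: series mostly up to about 46 µM; luminescence drop marks cytotoxic hits; nearly all actives have a fitted effect of over 70% in size.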 In short, it runs like this: as §1

For the molecule `CC(C)C(C)(C)C(C)(C)C(C)(C)S`, the Potency entry in assay [1], in assay [2], in assay [3], in assay [4], in assay [5] and in assay [6] was “inactive” in each case.
As to `O=C(O)C(=O)Nc1cccc(-c2nn[nH]n2)c1`, the Potency result in assay [1], in assay [2], in assay [3], in assay [4] and in assay [5] was “inactive” in each case.
Consider `CCCCCCCCCCCCCC[N+](C)(C)C`, for which the Potency in assay [1] is 3.09 µM (active); in assay [2] it was 11.9 µM (active); in assay [3], 26.6 µM (active).
Regarding `NC(=O)C1(N2CCCCC2)CCN(CCCN2c3ccccc3CCc3ccc(Cl)cc32)CC1`, the Potency in assay [1] was 24.6 µM (active).
For `CCOC(=O)c1ccc(OCCN2C[C@H](O)[C@@H](O)[C@H](O)[C@H]2CO)cc1`, the Potency entry in assay [1], in assay [2], in assay [3], in assay [4], in assay [5] and in assay [6] was “inactive” in each case.
As to `Brc1ccccc1-c1ccccc1`, the Potency result in assay [1], in assay [2], in assay [3], in assay [4], in assay [5] and in assay [6] was “inactive” in each case.
On to `COC(=O)c1ccc(NC(C)=O)cc1OC`, for which the Potency result in assay [1], in assay [2], in assay [3], in assay [4], in assay [5] and in assay [6] was “inactive” in each case.
As to `O=C1CC2(CCCC2)CC(=O)N1`, the Potency result in assay [1], in assay [2], in assay [3], in assay [4], in assay [5] and in assay [6] was “inactive” throughout.
On to `C[C@H]1NCc2cc(-c3ccc4c(=O)c(C(=O)O)cn(C5CC5)c4c3OC(F)F)ccc21`, for which the Potency result in assay [1], in assay [2], in assay [3], in assay [4], in assay [5] and in assay [6] was “inactive” in each case.
With `O=C1[C@@H]2[C@H]3CC[C@H](C3)[C@@H]2C(=O)N1CCCCN1CCN(c2ncccn2)CC1`, the Potency entry in assay [1], in assay [2], in assay [3], in assay [4], in assay [5] and in assay [6] was “inactive” each time.
In the case of `CCOC(=O)Oc1ccc(CCNC(=O)[C@H](CCSC)NC(C)=O)cc1OC(=O)OCC`, the Potency result in assay [1], in assay [2], in assay [3], in assay [4], in assay [5] and in assay [6] was “inactive” in each case.
Take `N[C@@H](Cc1cc(I)c(O)c(I)c1)C(=O)O`: the Potency result in assay [1], in assay [2], in assay [3], in assay [4], in assay [5] and in assay [6] was “inactive” each time.
For `COC(=O)/C=C\C(=O)OC`, the Potency entry in assay [1], in assay [2], in assay [3], in assay [4], in assay [5] and in assay [6] was “inactive” in each case.
Regarding `O=C(O)Cn1c(=O)n(Cc2ccc(Br)cc2F)c(=O)c2ccc(Cl)cc21`, the Potency result in assay [1], in assay [2], in assay [3], in assay [4], in assay [5] and in assay [6] was “inactive” in each case.
Regarding `CC(C)(C)c1nnc(NS(=O)(=O)c2ccccc2)s1`, the Potency result in assay [1], in assay [2], in assay [3], in assay [4], in assay [5] and in assay [6] was “inactive” each time.
On to `C/C(=N\O)[C@@H](C)NCC(C)(C)CN[C@H](C)/C(C)=N/O`, for which the Potency result in assay [1], in assay [2], in assay [3], in assay [4], in assay [5] and in assay [6] was “inactive” throughout.
As for `CSc1ccc(/C=C2/C(C)=C(CC(=O)O)c3cc(F)ccc32)cc1`, the Potency entry in assay [1], in assay [2], in assay [3], in assay [4], in assay [5] and in assay [6] was “inactive” throughout.
As to `COc1ccc2nc(SCc3ncc(C)c(OC)c3C)[nH]c2c1`, the Potency result in assay [1], in assay [2], in assay [3], in assay [4], in assay [5] and in assay [6] was “inactive” in each case.
Regarding `O=C(CO)[C@@H](O)[C@H](O)[C@@H](O)CO`, the Potency result in assay [1], in assay [2], in assay [3], in assay [4], in assay [5] and in assay [6] was “inactive” throughout.
As for `C[C@@H]1CCC[C@H](C)N1CCCC(O)(c1ccccc1)c1ccccn1` (stereo partly specified), the Potency entry in assay [1], in assay [2], in assay [3], in assay [4], in assay [5] and in assay [6] was “inactive” each time.
For the molecule `CC(=O)N1CCN(c2ccc(O)cc2)CC1`, the Potency result in assay [1], in assay [2], in assay [3], in assay [4], in assay [5] and in assay [6] was “inactive” each time.
As for `O=C1CC2(CCCC2)CC(=O)N1CCNCC1COc2ccccc2O1` (stereo unspecified), the Potency result in assay [1], in assay [2], in assay [3], in assay [4], in assay [5] and in assay [6] was “inactive” throughout.
Turning to `O=C(Oc1ccccc1)c1cccc(C(=O)Oc2ccccc2)c1`, the Potency result in assay [1], in assay [2], in assay [3], in assay [4], in assay [5] and in assay [6] was “inactive” each time.
On to `O=[N+]([O-])c1nccn1CO[C@@H](CO)[C@H](O)CO`, for which the Potency entry in assay [1], in assay [2], in assay [3], in assay [4], in assay [5] and in assay [6] was “inactive” each time.
`NC(=O)NC1N=C([O][Al])NC1=O` (stereo unspecified): the Potency entry in assay [1], in assay [2], in assay [3], in assay [4], in assay [5] and in assay [6] was “inactive” each time.
Regarding `COC(=O)/C=C(/C)N`, the Potency entry in assay [1], in assay [2], in assay [3], in assay [4], in assay [5] and in assay [6] was “inactive” in each case.
With `Nc1c(I)cc(I)c(C(=O)N(CCC(=O)O)c2ccccc2)c1I`, the Potency result in assay [1], in assay [2], in assay [3], in assay [4], in assay [5] and in assay [6] was “inactive” throughout.
For `O=c1[nH]c(=O)n([C@H]2O[C@H](CO)[C@@H](O)[C@@H]2O)cc1/C=C\Br`, the Potency entry in assay [1], in assay [2], in assay [3], in assay [4], in assay [5] and in assay [6] was “inactive” throughout.
For the molecule `COc1ccc(OC(=O)N(CC(=O)O)Cc2ccc(OCCc3nc(-c4ccccc4)oc3C)cc2)cc1`, the Potency result in assay [1], in assay [2], in assay [3], in assay [4], in assay [5] and in assay [6] was “inactive” each time.
`CC(=O)Nc1c(I)c(NC(C)=O)c(I)c(C(=O)O)c1I`: the Potency result in assay [1], in assay [2], in assay [3], in assay [4], in assay [5] and in assay [6] was “inactive” throughout.

The record behind these values is PubChem BioAssay (NCATS).
